# Assays:
# Assay in all cases: DAPPL (digital affinity profiling via proximity ligation, sequencing); 10 mM Tris-HCl pH 7.5, 50 mM NaCl, 1 mM DTT, 4% glycerol, room temperature, 30 min; GST-TFs on glutathione beads, 16-mer random dsDNA library, 0.1% formaldehyde crosslink after washing; high values mean tight binding
# Details in all cases: protein: recombinant; tags: N-terminal GST; dsDNA, one strand shown
# FLI1 = molecular target: T1, FLI1 (Homo sapiens, UniProt Q01543 1-452)
# T1 sequence: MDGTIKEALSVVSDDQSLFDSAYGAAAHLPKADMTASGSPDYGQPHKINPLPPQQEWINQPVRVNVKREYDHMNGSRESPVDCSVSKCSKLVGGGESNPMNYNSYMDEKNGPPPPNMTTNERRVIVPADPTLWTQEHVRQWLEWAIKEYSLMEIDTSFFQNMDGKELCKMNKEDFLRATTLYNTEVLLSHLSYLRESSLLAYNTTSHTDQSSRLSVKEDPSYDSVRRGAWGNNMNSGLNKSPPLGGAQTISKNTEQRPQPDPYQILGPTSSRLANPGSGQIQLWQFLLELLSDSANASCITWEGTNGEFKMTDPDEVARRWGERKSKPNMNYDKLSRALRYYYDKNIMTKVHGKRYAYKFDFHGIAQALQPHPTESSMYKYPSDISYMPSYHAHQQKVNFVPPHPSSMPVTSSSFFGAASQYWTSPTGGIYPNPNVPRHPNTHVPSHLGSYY
# Summary of the method: (§1)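 A tag-only sample was pooled with DNA-barcoded human transcription factors that had been expressed in yeast as GST fusions and captured on glutathione beads. The pools were incubated for 30 min at room temperature with 200 nmole of a random double-stranded 16-mer DNA library in Tris/NaCl/DTT/glycerol buffer, then washed, crosslinked with 0.1% formaldehyde, proximity-ligated (BsaI/T4 ligase, 1 h, 37 °C), PCR-amplified and sequenced on an Illumina NextSeq500. Binding signal is each hexamer's read frequency for a factor divided by its frequency for the tag-only sample.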
# ELK1 = molecular target: T2, ELK1 (Homo sapiens, UniProt P19419 1-428)
# T2 sequence: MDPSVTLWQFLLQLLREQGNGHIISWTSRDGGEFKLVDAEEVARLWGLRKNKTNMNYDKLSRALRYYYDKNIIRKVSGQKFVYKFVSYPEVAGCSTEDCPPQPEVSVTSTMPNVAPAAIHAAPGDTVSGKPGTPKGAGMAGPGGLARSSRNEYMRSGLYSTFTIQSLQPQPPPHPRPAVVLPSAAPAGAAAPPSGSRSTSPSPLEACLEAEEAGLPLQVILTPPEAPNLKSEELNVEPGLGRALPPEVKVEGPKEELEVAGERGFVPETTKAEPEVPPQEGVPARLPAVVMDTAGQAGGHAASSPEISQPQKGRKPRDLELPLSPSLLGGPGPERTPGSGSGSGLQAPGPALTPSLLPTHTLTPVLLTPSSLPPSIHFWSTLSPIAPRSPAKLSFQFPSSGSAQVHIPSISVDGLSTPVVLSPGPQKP
# Summary of the method: as §1
# GABPA = molecular target: T3, GABPA (Homo sapiens, UniProt Q06546 1-454)
# T3 sequence: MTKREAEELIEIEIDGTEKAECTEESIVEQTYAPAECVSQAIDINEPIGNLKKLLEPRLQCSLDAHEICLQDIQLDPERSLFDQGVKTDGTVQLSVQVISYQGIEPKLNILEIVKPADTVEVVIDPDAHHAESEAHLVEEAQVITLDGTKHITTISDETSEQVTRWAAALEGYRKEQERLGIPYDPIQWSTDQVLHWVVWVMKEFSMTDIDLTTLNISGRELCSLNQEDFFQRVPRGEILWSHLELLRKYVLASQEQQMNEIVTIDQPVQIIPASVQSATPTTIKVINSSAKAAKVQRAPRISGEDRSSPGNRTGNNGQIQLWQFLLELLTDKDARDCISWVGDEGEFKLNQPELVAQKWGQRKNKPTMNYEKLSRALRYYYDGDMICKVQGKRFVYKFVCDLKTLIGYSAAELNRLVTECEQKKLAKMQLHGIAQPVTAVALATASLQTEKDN
# Summary of the method: as §1
# ERG = molecular target: T4, ERG (Homo sapiens, UniProt P11308 1-479)
# T4 sequence: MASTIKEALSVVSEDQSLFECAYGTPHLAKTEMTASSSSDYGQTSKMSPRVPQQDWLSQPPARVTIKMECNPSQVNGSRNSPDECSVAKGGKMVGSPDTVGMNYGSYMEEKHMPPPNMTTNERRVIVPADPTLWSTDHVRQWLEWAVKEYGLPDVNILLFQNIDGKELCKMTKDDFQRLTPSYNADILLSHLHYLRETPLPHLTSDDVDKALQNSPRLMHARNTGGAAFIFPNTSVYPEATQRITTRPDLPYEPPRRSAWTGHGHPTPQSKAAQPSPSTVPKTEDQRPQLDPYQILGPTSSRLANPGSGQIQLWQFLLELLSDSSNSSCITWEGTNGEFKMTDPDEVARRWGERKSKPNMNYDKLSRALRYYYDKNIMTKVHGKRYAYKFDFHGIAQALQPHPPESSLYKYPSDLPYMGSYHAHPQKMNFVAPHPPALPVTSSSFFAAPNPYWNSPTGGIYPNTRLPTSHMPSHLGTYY
# Summary of the method: as §1
# ELF1 = ELF1 (Homo sapiens, UniProt P32519 1-619)
# Summary of the method: as §1
# EHF = molecular target: T5, EHF (Homo sapiens, UniProt Q9NZC4 1-300)
# T5 sequence: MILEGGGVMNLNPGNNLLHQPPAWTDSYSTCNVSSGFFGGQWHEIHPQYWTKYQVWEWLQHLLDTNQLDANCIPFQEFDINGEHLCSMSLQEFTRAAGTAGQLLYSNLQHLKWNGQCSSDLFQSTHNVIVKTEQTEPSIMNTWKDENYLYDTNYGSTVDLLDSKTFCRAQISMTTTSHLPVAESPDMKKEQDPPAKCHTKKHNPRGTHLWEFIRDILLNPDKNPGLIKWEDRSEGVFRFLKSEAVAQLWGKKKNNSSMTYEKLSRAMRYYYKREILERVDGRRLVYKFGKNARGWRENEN
# Summary of the method: as §1
# SPI1 = SPI1 (Homo sapiens, UniProt P17947 1-270)
# Summary of the method: as §1
# SPIB = SPIB (Homo sapiens, UniProt Q01892 1-262)
# Summary of the method: as §1
# ELK3 = molecular target: T6, ELK3 (Homo sapiens, UniProt P41970 1-407)
# T6 sequence: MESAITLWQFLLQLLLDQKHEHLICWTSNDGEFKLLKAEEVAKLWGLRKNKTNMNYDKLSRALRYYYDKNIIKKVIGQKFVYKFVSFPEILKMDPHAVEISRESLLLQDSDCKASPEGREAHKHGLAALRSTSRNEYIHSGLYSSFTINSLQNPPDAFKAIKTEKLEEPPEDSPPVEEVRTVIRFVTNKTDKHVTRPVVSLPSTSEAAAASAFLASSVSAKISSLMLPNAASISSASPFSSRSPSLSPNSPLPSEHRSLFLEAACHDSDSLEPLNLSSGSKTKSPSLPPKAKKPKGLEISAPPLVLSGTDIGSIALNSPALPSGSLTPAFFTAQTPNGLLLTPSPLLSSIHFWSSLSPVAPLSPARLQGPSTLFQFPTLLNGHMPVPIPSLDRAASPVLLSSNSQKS
# Summary of the method: as §1
# ELF1, sequence (P32519 whole entry): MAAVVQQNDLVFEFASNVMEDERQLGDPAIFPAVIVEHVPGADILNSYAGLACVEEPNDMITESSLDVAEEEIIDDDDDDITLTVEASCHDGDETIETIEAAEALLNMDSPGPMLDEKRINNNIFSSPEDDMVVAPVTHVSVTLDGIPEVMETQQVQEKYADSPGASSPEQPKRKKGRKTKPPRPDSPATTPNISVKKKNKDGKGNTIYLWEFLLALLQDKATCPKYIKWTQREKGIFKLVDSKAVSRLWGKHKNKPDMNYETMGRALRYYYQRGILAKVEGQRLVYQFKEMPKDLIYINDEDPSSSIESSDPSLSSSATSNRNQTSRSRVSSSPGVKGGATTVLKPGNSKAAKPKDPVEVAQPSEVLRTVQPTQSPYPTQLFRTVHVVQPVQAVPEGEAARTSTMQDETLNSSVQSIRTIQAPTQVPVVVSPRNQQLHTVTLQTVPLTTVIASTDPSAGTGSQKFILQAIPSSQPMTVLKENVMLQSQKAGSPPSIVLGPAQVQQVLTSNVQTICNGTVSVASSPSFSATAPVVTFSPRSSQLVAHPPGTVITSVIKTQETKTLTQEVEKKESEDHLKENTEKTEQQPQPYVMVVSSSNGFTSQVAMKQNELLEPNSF
# SPIB, sequence (Q01892 whole entry): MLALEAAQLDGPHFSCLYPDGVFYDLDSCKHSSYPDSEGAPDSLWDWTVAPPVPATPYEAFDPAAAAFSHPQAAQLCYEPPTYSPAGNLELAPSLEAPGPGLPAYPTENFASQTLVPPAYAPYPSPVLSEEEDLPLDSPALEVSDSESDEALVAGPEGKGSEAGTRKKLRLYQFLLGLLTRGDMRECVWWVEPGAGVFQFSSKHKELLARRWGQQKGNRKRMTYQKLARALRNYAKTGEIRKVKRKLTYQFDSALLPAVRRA
sequence,measurement,setting,value
TAAGAT,binding signal,FLI1,"1.17 fold enrichment (6-mer frequency, TF over GST control)"
same,binding signal,ELK1,"1.26 fold enrichment (6-mer frequency, TF over GST control)"
same,binding signal,GABPA,"1.19 fold enrichment (6-mer frequency, TF over GST control)"
same,binding signal,ERG,"1.21 fold enrichment (6-mer frequency, TF over GST control)"
same,binding signal,ELF1,"1.24 fold enrichment (6-mer frequency, TF over GST control)"
same,binding signal,EHF,"1.3 fold enrichment (6-mer frequency, TF over GST control)"
same,binding signal,SPI1,"1.21 fold enrichment (6-mer frequency, TF over GST control)"
same,binding signal,SPIB,"1.31 fold enrichment (6-mer frequency, TF over GST control)"
same,binding signal,ELK3,"1.2 fold enrichment (6-mer frequency, TF over GST control)"

# Source: PMC7862700, “An all-to-all approach to the identification of sequence-specific readers for epigenetic DNA modifications on cytosine”
